This excerpt belongs to a sample that is enriched for hits.
CBX7 inh: CBX7 inhibition, primary AlphaScreen. O95931. AlphaScreen His6-CBX7 / biotin-H3K27me3 peptide binding; hits give low values. normalised signal (fraction of DMSO) (concentration not given with the values). 66,000 compounds, 1.1% hits. AID 1224903; in the data active means normalised signal below about 0.5
Target sequence (O95931 whole entry, looked up): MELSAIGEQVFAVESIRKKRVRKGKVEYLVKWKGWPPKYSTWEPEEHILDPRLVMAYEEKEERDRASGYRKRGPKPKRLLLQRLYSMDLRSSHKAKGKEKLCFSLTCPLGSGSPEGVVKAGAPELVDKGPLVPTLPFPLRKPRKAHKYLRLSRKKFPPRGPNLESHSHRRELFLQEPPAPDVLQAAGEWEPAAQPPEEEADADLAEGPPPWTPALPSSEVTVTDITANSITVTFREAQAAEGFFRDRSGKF
* marks the source's active call; other numbers are inactive results; ! = repeats disagree.

SMILES	CBX7 inh
Cc1ccc(-c2nc(-c3ccc(F)cc3)[nH]c2-c2ccccc2)cc1C	0.96
COc1ccc(NC2c3ncccc3C(=O)N2Cc2ccc(F)cc2)cc1Cl (stereo unspecified)	0.62
COc1ccc(CCNc2oc(COc3ccc(F)cc3)nc2C#N)cc1OC	0.55
COc1ccc(CN2C(=O)c3cccnc3C2Nc2cc(Cl)ccc2OC)cc1 (stereo unspecified)	0.0053*
CC(=O)Nc1ccc(Nc2nc(-c3c(C)nc4ncccn34)cs2)cc1	1
O=C(NCCc1ccccc1Cl)c1ccc2nc(-c3cccs3)c(-c3cccs3)nc2c1	1
COc1ccc(-n2c(-c3ccc(C)cc3)cc3c2CC(C)(C)CC3=O)cc1	0.95
COc1ccc(CN(C)CCc2ccccn2)cc1OCc1ccccc1	0.72
CCc1cccc2c(CCNC(=O)c3ccccc3OC)c(C)[nH]c12	0.95
O=C(NCc1cccnc1)c1ccc2c(c1)N(Cc1ccccc1F)C(=O)c1ccccc1S2	0.97
Fc1ccc(Nc2c(-c3ccccc3)nc3ccccn23)cc1	1
CC(=O)Nc1cccc(Oc2ccc3c(c2)C(=O)N(c2cc(C)ccc2C)C3=O)c1	0.85
CCn1c(C(=O)N2CCC(C(=O)N3CCN(c4cccc(C)c4)C(C)C3)CC2)cc2sccc21 (stereo unspecified)	0.44*
Fc1ccc(-c2nnc3ccc4ccccc4n23)cc1	0.87
CCN1CCN(c2ccc(-n3c(C)nc4c(cnn4-c4ccc(C)cc4)c3=O)cc2)CC1	1.1
COc1cccc(Nc2nc(-c3ccccc3F)nc3ccccc23)c1	0.33*
Cc1ccccc1CN1C(=O)C(O)(CC(=O)c2ccc(Cl)cc2)c2ccccc21 (stereo unspecified)	0.87
CC(C)NS(=O)(=O)c1ccc2[nH]c(=O)c(=O)[nH]c2c1	0.98
COc1ccccc1CC(=O)Nc1ccc2nc(N3CCCCC3)cc(C)c2c1	0.9
Cc1cccc(OCC(=O)Nc2ncc(Cc3cccc(C(F)(F)F)c3)s2)c1	1
COc1ccccc1N1CCN(c2nnc(C)c3ccccc23)CC1	1.2
COc1ccc(N2CCN(c3oc(COc4ccccc4C)nc3C#N)CC2)cc1	0.52
CCc1ccc(NC(=O)c2cn(C3CCCC3)c(=O)c3c2c2ccccc2n3C)cc1	0.92
CCCOc1ccccc1N1C(=O)CC(Nc2ccc(C)cc2)C1=O (stereo unspecified)	0.85
Cc1nc(Nc2ccc(Br)cc2)sc1C(=O)Nc1ccc(Br)cc1	0.96
SMILES	CBX7 inh
CCc1ccc(NC(=O)CN2C(=O)CSc3ccc(S(=O)(=O)N(CC)CC)cc32)cc1	0.95
COc1ccc(-c2cc3ccccc3n2CC(O)CN2CCCCC2)cc1 (stereo unspecified)	0.86
O=C(COc1ccc(Cl)cc1)NCc1nnc(SCC(=O)Nc2ccc3c(c2)OCO3)o1	1.1
Cc1ccc([N+](=O)[O-])cc1-c1[nH]c(-c2ccccc2F)nc1-c1ccccc1	0.47*
CCc1nnc(NC(=O)c2ccc(S(=O)(=O)N(CC(C)C)CC(C)C)cc2)o1	0.1*
Cc1cccc(NC(=O)CSc2nccn2-c2cccc(Cl)c2)c1C	0.47*
Cc1ccc(N2C(=O)CC(c3cccnc3)C3=C2CC(C)(C)CC3=O)cc1 (stereo unspecified)	1.1
COc1ccc(OC)c(C2=NOC(C(=O)N3C(C)CCCC3C)C2)c1 (stereo unspecified)	1
Cc1c(NC(=O)c2ncn[nH]2)cccc1-c1nc2ccccc2s1	0.18*
O=c1cc(-c2ccccc2)nc(Nc2nc3ccccc3o2)[nH]1	1.5
Cc1ccc(-c2cc3c(n2-c2ccccc2)CC(C)(C)CC3=O)cc1	0.95
N#Cc1nc(COc2ccc(F)cc2)oc1N1CCC(C(N)=O)CC1	0.99
CC1CCN(S(=O)(=O)c2cn(CC(=O)N3CCCCCC3)c(=O)c3ccccc23)CC1	1.2
Cc1ccc(S(=O)(=O)N(C)c2cccc3cccnc23)cc1	1.1
COCc1nc2ccccc2n1CCOc1ccccc1	1
COc1ccc(NC(CNS(=O)(=O)c2ccccc2)c2ccccc2)cc1 (stereo unspecified)	0.29*
COc1ccc(-c2nc(CS(=O)(=O)CC(=O)Nc3ccccc3Cl)c(C)o2)cc1	0.92
Cc1ccc(-c2cn(-c3ccccc3)c(S(C)(=O)=O)n2)cc1	0.91
O=C(CCc1cn(Cc2ccccc2)c2ccccc12)NCCc1ccc(Cl)cc1	0.94
CC1CCCN(S(=O)(=O)c2ccc3[nH]c(=O)cc(C(=O)NCc4ccccc4Cl)c3c2)C1 (stereo unspecified)	1
CCCCN(CCCC)S(=O)(=O)c1ccc(C(=O)Nc2nc(-c3ccncc3)cs2)cc1	1
CCC(=O)Nc1nc(C)c(-c2csc(Nc3cc(OC)ccc3OC)n2)s1	0.5*
COCCNC(=O)c1sc2ncn(CC(=O)Nc3cccc(C(F)(F)F)c3)c(=O)c2c1C	1
Cc1ccc(S(=O)(=O)c2nc(-c3ccc(F)cc3)oc2SC(C)C)cc1	0.99
CCOC(=O)c1cnc2c(C(F)(F)F)cccc2c1Nc1ccc(O)cc1	0.8
Cc1ccc(-c2nc3ccccn3c2Nc2ccc3c(c2)OCCO3)cc1	1
Cc1ccc(S(=O)(=O)N2C(=O)CCC2C(=O)NCCOc2ccccc2)cc1 (stereo unspecified)	1.1
CCC(=C(c1ccc(OC)cc1)c1ccc(OC)cc1)c1cn(CC(O)CN2CCOCC2)c2ccccc12 (stereo unspecified)	0.41*
O=C(CN1CCOc2ccccc21)NCc1ccc2c(c1)OCO2	0.85
COCCNC(=O)CSc1nc(-c2ccc(Cl)cc2)[nH]c1-c1ccccc1	0.99
